GLD-1 RNA inh: GLD-1/TGE RNA complex disruptors, primary screen, biochemical, fluorescence polarization; Female germline-specific tumor suppressor gld-1 (Caenorhabditis elegans), Q17339; purified GLD-1 + fluorescein TGE RNA; inhibition, % at 5.96 µM; hit rate 0.44% among 320,000;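 active = percent inhibition above a per-plate cutoff, the plate mean of test compounds plus 3 SD, cut at about 30% in these data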;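 also: 0% = DMSO wells with GLD-1 and probe and 100% = wells lacking GLD-1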
Target sequence (Q17339 whole entry, looked up): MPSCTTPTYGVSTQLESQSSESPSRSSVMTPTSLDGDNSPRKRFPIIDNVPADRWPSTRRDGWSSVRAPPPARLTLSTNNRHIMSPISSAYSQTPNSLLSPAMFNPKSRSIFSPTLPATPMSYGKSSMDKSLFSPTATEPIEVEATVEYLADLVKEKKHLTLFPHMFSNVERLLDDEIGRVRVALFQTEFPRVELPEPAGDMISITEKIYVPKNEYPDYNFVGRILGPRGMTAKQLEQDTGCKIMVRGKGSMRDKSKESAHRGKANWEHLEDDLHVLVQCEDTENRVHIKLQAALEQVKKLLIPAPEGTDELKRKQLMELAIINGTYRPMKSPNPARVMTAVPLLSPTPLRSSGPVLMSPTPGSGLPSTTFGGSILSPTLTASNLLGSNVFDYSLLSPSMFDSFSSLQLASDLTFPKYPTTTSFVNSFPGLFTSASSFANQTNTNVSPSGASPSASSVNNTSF
Mcl1 Bid PPI: Mcl-1/Bid binding inhibitors, primary screen, biochemical, TR-FRET, 1536-well; hit rate 0.97% among 220,000; inhibition, % at 21.7 µM; TR-FRET Mcl-1/Bid-Dy647 peptide binding; Induced myeloid leukemia cell differentiation protein Mcl-1 (Homo sapiens), Q07820;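 active = compounds that cut the binding signal by more than half at the single screening dose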;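 also: His-tagged Mcl-1 with europium anti-His antibody binding Bid BH3 peptide; 0% = Mcl-1 plus peptide wells and 100% = peptide-only wells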
BCLXL inh: inhibitors of human Bcl-xL, primary screen, biochemical, fluorescence polarization, HTS | hit rate 0.7% among 320,000 | GST-Bcl-xL / FITC-Bim BH3 peptide fluorescence polarization | Bcl-2-like protein 1 (Homo sapiens), Q07817 | inhibition, % at 10.9 µM;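 active = inhibition above the mean of all tested compounds plus 3 SD, cutoff set per campaign, cut at about 30% in these data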;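 also: 0% = DMSO wells and 100% = unlabeled Bim-BH3 peptide competitor; inhibitors lower millipolarization by displacing the labeled peptide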
Target sequence (Q07817 whole entry, looked up): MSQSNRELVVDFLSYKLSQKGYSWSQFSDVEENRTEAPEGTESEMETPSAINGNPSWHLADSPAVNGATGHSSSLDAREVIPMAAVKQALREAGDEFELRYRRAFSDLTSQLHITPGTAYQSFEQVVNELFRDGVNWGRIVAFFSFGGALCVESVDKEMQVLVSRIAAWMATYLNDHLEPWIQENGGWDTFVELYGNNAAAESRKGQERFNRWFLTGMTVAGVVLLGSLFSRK
Mcl-1 Bim block: inhibitors of Bim peptide binding to Mcl-1, primary screen, biochemical, bead-based flow cytometry, multiplex | Bim peptide-Mcl-1 binding | inhibition, % at 10 µM | hit rate 0.1% among 190,000 | AID 1009, 2008; in the data active = inhibition above about 40%;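 also: 0% = no compound tracer wells and 100% = peptide blocker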
MCL1-BIM inh: inhibitors of MCL1 binding to BIM-BH3, primary screen, biochemical, fluorescence polarization. GST-MCL1 / FITC-Bim-BH3 fluorescence polarization. hit rate 0.68% among 320,000. Induced myeloid leukemia cell differentiation protein Mcl-1 (Homo sapiens), Q07820. inhibition, % at 10.9 µM. AID 2057, 2009;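 active = inhibition above the mean inhibition of all tested compounds plus 3 SD, set per campaign, cut at about 40% in these data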;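 also: 0% = DMSO wells and 100% = unlabeled Bim-BH3 peptide control; higher means more loss of mP so more displacement of Bim peptide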
Mcl1-Noxa inh: Mcl-1/Noxa binding inhibitors, primary screen, biochemical, TR-FRET, 1536-well; Induced myeloid leukemia cell differentiation protein Mcl-1 (Homo sapiens), Q07820; TR-FRET Mcl-1/Noxa peptide binding, 2 h; inhibition, % at 21.7 µM; hit rate 1.5% among 220,000; AID 1022, 2008;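 active = compounds that cut the protein-peptide binding signal by more than 50% relative to plate controls in a single-dose test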;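 also: His-tagged Mcl-1 with rhodamine Noxa BH3 peptide and terbium anti-His antibody; 0% = Mcl-1 plus Noxa peptide wells and 100% = peptide-only wells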
* = called active by the depositor. Only some compounds are listed: those with a hit (about 2.3% of all), similar ones and a draw of the others.

Screening O=C(CSCc1ccc(Cl)cc1)N/N=C/c1ccc(OCC(=O)Nc2ccccc2)cc1 returned GLD-1 RNA inh 8.5, Mcl1 Bid PPI 58.1*, BCLXL inh 3.3, Mcl-1 Bim block 3.0, MCL1-BIM inh 4.9 and Mcl1-Noxa inh 6.3.
For COc1ccc(NC(=O)Cc2ccsc2)cc1S(=O)(=O)N1CCOCC1 the results were GLD-1 RNA inh 6.4, BCLXL inh 3.7 and MCL1-BIM inh 6.8.
For O=C1CN(c2ccccc2)C(=S)N1C(=O)c1ccc(Br)cc1 the results were GLD-1 RNA inh -7.1, BCLXL inh -0.7 and MCL1-BIM inh 0.2.
`O=C(NCCCN1CCCC1=O)c1ccc2c(c1)OCO2` gave GLD-1 RNA inh 1.1, Mcl1 Bid PPI 61.9*, BCLXL inh -7.3, Mcl-1 Bim block 0.0, MCL1-BIM inh 0.3 and Mcl1-Noxa inh 4.5.
CN(CC(=O)NCC1CCCCC1)CC(=O)Nc1ccccc1Br was read as GLD-1 RNA inh 2.4, BCLXL inh -1.8 and MCL1-BIM inh -0.5.
Screening O=C(Cc1nc2ccccc2[nH]1)c1ccc(Br)cc1 returned GLD-1 RNA inh -7.0, Mcl1 Bid PPI -28.6, BCLXL inh -4.8, Mcl-1 Bim block 2.0, MCL1-BIM inh -6.5 and Mcl1-Noxa inh -29.6.
Screening C/C(=C\COc1ccc2ccc(=O)oc2c1)CC[C@@H](O)C(C)(C)O returned GLD-1 RNA inh 5.0, BCLXL inh 160.5* and MCL1-BIM inh 8.9.
`O=c1[nH]c2cc3c(cc2cc1CN(CCCO)Cc1nnnn1Cc1ccc(F)cc1)OCO3` gave GLD-1 RNA inh 15.0, Mcl1 Bid PPI -14.1, BCLXL inh 33.4*, Mcl-1 Bim block 0.0, MCL1-BIM inh 28.3 and Mcl1-Noxa inh 4.2.
CC1CC(C)CN(CC(O)COCc2ccccc2)C1 (stereo not drawn) was read as GLD-1 RNA inh -4.3, BCLXL inh -3.2 and MCL1-BIM inh -11.1.
For O=C(CCc1ccccc1)NCc1ccccc1 the results were GLD-1 RNA inh -10.2, Mcl1 Bid PPI -18.9, BCLXL inh 2.8, Mcl-1 Bim block -7.0, MCL1-BIM inh -3.5 and Mcl1-Noxa inh -4.7.
Screening Cc1ccccc1N/C(=C(/C(Cl)=C(Cl)Cl)[N+](=O)[O-])n1nnc2ccccc21 returned GLD-1 RNA inh -1.1, Mcl1 Bid PPI 53.9*, BCLXL inh 5.5, Mcl-1 Bim block 0.0, MCL1-BIM inh -0.5 and Mcl1-Noxa inh 38.2.
Screening CCOCCCn1c(=N)c(C(N)=S)cc2c(=O)n3cccc(C)c3nc21 returned GLD-1 RNA inh -4.5, Mcl1 Bid PPI -19.1, BCLXL inh 22.8, Mcl-1 Bim block -1.0, MCL1-BIM inh 30.0 and Mcl1-Noxa inh -6.6.
For O=C(COC(=O)Cn1cnc2ccccc21)Nc1cc2c(cc1Cl)C(=O)c1ccccc1C2=O the results were GLD-1 RNA inh 1.5, Mcl1 Bid PPI -0.1, BCLXL inh 15.5, Mcl-1 Bim block 0.0, MCL1-BIM inh 14.5 and Mcl1-Noxa inh 53.9*.
`COc1ccc(S(=O)(=O)Nc2ccc3c(c2)CC(=O)N([C@@H](C)CO)C[C@H](C)[C@@H](CN(C)S(=O)(=O)c2ccc(F)cc2)O3)cc1` gave GLD-1 RNA inh 2.7.
Screening CNc1ccc(Br)cc(C(=O)/C=C/c2ccc(Cl)cc2Cl)c1=O returned GLD-1 RNA inh -16.3, Mcl1 Bid PPI 12.8, BCLXL inh -13.3, Mcl-1 Bim block 2.0, MCL1-BIM inh -44.1 and Mcl1-Noxa inh 91.9*.
CN(C)c1ccc(NC(=O)c2ccc(COc3cccc(Cl)c3)o2)cc1 was read as GLD-1 RNA inh 1.0, Mcl1 Bid PPI -11.9, BCLXL inh 2.8, Mcl-1 Bim block 0.0, MCL1-BIM inh 4.4 and Mcl1-Noxa inh 85.2*.
`COc1ccc(-c2cc(C(=O)Nc3ccc(O)cc3)c3ccccc3n2)cc1OC` gave GLD-1 RNA inh 5.5, Mcl1 Bid PPI 54.3*, BCLXL inh 6.6, MCL1-BIM inh 8.5 and Mcl1-Noxa inh 31.5.
Screening COC(=O)CNc1ccc2c(c1)OCO2 returned GLD-1 RNA inh 15.1, Mcl1 Bid PPI -39.1, BCLXL inh 31.1*, Mcl-1 Bim block 2.0, MCL1-BIM inh 29.9 and Mcl1-Noxa inh 1.4.
`O=c1c2ccccc2sn1-c1cc(S(=O)(=O)N2CCOCC2)ccc1N1CCCC1` gave GLD-1 RNA inh 4.0, Mcl1 Bid PPI -108.3, BCLXL inh 15.2, Mcl-1 Bim block -16.0, MCL1-BIM inh 10.5 and Mcl1-Noxa inh 63.8*.
For COc1ccc(F)cc1S(=O)(=O)NCC(c1ccco1)N1CCc2ccccc2C1 (stereo not drawn) the results were GLD-1 RNA inh 3.9, BCLXL inh 9.4 and MCL1-BIM inh -1.1.
Screening COc1ccc(Cl)cc1C(=O)Nc1ccncc1 returned GLD-1 RNA inh 3.3, BCLXL inh 1.6 and MCL1-BIM inh -4.5.
CC(C)c1ccc(C2CC(=O)c3cnc(NC(=O)c4ccco4)nc3C2)cc1 (stereo not drawn) was read as GLD-1 RNA inh 2.3, BCLXL inh 2.7 and MCL1-BIM inh 6.7.
`OC(COCc1ccc2c(c1)OCO2)CN1CCN(Cc2ccccc2)CC1` (stereo not drawn) gave GLD-1 RNA inh 2.8, Mcl1 Bid PPI 52.5*, BCLXL inh 3.9, Mcl-1 Bim block -3.0, MCL1-BIM inh 1.1 and Mcl1-Noxa inh 22.6.
Screening CC(OC(=O)c1nc(Cl)ccc1Cl)C(=O)Nc1ccc2c(c1)OCCO2 (stereo not drawn) returned GLD-1 RNA inh 1.0, BCLXL inh -3.1 and MCL1-BIM inh -6.8.
Screening COCCN1C=C2C(=O)C(C)(OC(=O)CCC(=O)OC)C(=O)C(Br)=C2C=C1c1ccc(OC)cc1 (stereo not drawn) returned GLD-1 RNA inh 18.1, BCLXL inh 37.0* and MCL1-BIM inh 44.1*.
CN(C)C(=O)N1CCC(C(=O)NC2CCCCCCC2)CC1 was read as GLD-1 RNA inh 2.2, Mcl1 Bid PPI -11.6, BCLXL inh 2.3, Mcl-1 Bim block 67.0*, MCL1-BIM inh 5.7 and Mcl1-Noxa inh 3.9.
O=C(COc1ccccc1)Nc1cccc(-c2ccc(N3CCOCC3)nn2)c1 was read as GLD-1 RNA inh 6.3, BCLXL inh 0.2 and MCL1-BIM inh -0.1.
Screening COc1ccc(OC)c(NC(=O)COC(=O)CC2CCCCC2)c1 returned GLD-1 RNA inh 0.6.
